Screens: PubChem BioAssay, Broad Institute
PAX8 inh HTS: inhibitors of PAX8-driven TPO luciferase reporter, primary screen, RMG-I cells, single concentration; 1.2% of 360,000 active; inhibition, % at 12.6 µM; SteadyGlo, 24 h; AID 652154, 2013;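 active = mean replicate inhibition at least 60% with every replicate also reaching 60%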;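 also: luciferase light reporting Pax8 driven TPO promoter activity; plate controls were median of neutral control wells for no effect and mitoxantrone controls for full effect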
PGC1a acetyl inh: inhibitors of PGC1a acetylation signal, primary screen, cell-based, U2OS, AlphaScreen, inhibitor mode; AlphaScreen anti-acetyl-lysine; with virally co-expressed GCN5 acetyltransferase; inhibition, % at 15.6 µM; 0.17% of 350,000 active;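 active = every replicate shows inhibition of at least 40%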;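 also: 0% = neutral control wells and 100% = positive control wells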
EWS-Fli inh: EWS/Fli-driven NR0B1 reporter inhibitors, primary screen, A673 cells, NR0B1 luciferase, luminescence, MLPCN library; viability-normalised; inhibition, % at 12.6 µM; 0.67% of 350,000 active;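 active = mean inhibition of at least 50% after viability correction, with every replicate also passing that limit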;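 also: firefly luciferase signal divided by Alamar Blue viability fluorescence both relative to DMSO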
rRNA inh HTS: reduced GFP signal of wild-type E. coli, primary screen, bacterial rRNA inhibitor project, GFP/RFP fluorescence, OD600, single point. 1.6% of 350,000 active. GFP signal change (wild-type ribosome), % (concentration not given with the values). AID 720706, 2013. E. coli WT GFP vs humanized-ribosome RFP mutants, 24 h; hits give low values; DMSO median 0, no signal -100;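 active = significant combined selectivity score with lowered wild-type GFP, culture density cut under 30%, mutant RFP and density less affected; inactive = any of these conditions unmet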
LGR2 inh: inhibitors of bursicon-induced LGR2 CRE-luciferase signal, primary screen, cell-based, HEK293, CRE-luciferase reporter, bursicon stimulation; bursicon-stimulated, 4 h; 0.35% of 380,000 active; inhibition, % at 9.99 µM; Drosophila bursicon receptor LGR2 (rickets);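 active = drop in luminescence signal, shown as inhibition above about 50% in the replicate tests, limit read from the data, passing the limit was not always enough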;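 also: agonist challenge used bursicon conditioned medium at about half maximal strength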
SIRT5 block: SIRT5 desuccinylase inhibitors, primary screen, biochemical, fluorescence imaging, single point, set 5; NAD-dependent protein deacylase sirtuin-5, mitochondrial (Homo sapiens), Q9NXA8; Purified SirT5, succinyl-peptide AMC, trypsin-coupled fluorescence; inhibition, % at 15 µM; 1.1% of 330,000 active; AID 652115, 2013; in the data active = inhibition above about 15%
Target sequence (Q9NXA8 whole entry, looked up): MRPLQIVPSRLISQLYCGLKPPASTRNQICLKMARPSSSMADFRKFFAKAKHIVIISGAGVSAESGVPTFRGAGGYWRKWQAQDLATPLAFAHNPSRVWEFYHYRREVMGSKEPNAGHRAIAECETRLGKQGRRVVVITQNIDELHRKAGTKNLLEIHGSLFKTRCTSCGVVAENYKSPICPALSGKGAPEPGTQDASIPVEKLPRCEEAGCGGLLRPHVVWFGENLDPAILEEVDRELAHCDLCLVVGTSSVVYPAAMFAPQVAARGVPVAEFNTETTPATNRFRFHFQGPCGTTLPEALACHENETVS
* hit, by the source's call; . = no result shown; ! = not confirmed by another sample. Compounds with a hit are over-represented: about 3.4% of the library has one in this group of screens.

SMILES	PAX8 inh HTS	PGC1a acetyl inh	EWS-Fli inh	rRNA inh HTS	LGR2 inh	SIRT5 block
COc1ccc(Nc2ncnc3sccc23)cc1OC	-16	-12	-13	8	-9	0
CCC(=O)N1c2ccc(S(=O)(=O)CCC(=O)N3CCn4c3nc3ccccc34)cc2CC1C (centres undefined)	106*	-7	.	.	.	.
O=C(C1CCCC1)N1CC(=O)N2[C@H](CO)[C@@H](c3ccc(Br)cc3)[C@@H]2C1	-24	-6	-2	-1	2	-2
COCc1cc(C)nc(N2CCN(c3ccccc3)CC2)c1C#N	.	-4	.	.	.	.
COc1ccc2c3c([nH]c2c1)[C@@H](CO)N(C(=O)Nc1cccc(F)c1)CC31CN(S(=O)(=O)c2ccccc2)C1	.	.	.	-3	.	.
O=C1NC(Cc2c[nH]c3ccccc23)C(=O)N1Cc1ccccc1 (centres undefined)	-20	.	5	9	-1	1
COc1cc(/C=C(/C#N)c2nc3ccccc3[nH]2)ccc1OCc1ccc(C(=O)O)o1	.	4	4	3	3	18*
Cc1ccc(C)c(NC(=S)NCCSc2ccc(Cl)cc2)c1	-5	.	.	.	6	.
C[C@@H]1CN([C@H](C)CO)C(=O)c2cccc(NC(=O)Nc3ccccc3)c2O[C@H]1CN(C)C(=O)Nc1ccccc1	-11	-6	6	-6	2	2
C[C@H](CO)N1C[C@H](C)[C@@H](CN(C)C(=O)Nc2cccc3ccccc23)OCCCC[C@H](C)Oc2ccc(NC(=O)c3ccncc3)cc2C1=O	82*	-13	14	2	17	6
C[C@@H]1CCCCO[C@@H](CN(C)C(=O)Nc2cccc3ccccc23)[C@H](C)CN([C@H](C)CO)C(=O)c2cc(NC(=O)CCC(F)(F)F)ccc2O1	67*	-25	27	0	22	.
Cc1ccc(CNC(=O)CNC(=O)[C@@H]2Cc3ccccc3CN2)cc1	8	0	.	5	-2	37*
COCCNC(=O)C[C@@H]1CC[C@H]2[C@@H](COC[C@@H](O)CN2S(=O)(=O)c2ccccc2C)O1	-57	3	4	-1	11	-3
CCOc1cc(CNc2ccc(OC)cc2)cc(Br)c1OCC(=O)NC(C)(C)C	.	-19	.	-25*	9	.
O=C(c1ccccc1F)N1C[C@H]2[C@@H](c3ccccc31)[C@H](CO)N2C(=O)c1ccccc1	8	-9	3	3	6	-5
Cc1csc(NC(=O)CSc2ncc(-c3ccccc3)[nH]2)n1	-28	.	-26	-23	15	1
CCCNC(=O)C[C@@H]1C[C@H]2c3cc(NC(=O)c4cccnc4)ccc3O[C@H]2[C@H](CO)O1	2	-3	-3	0	-12	.
O=C(CSc1nnnn1C1CCCCC1)NCCc1ccccc1	.	4	-22	-28*	-18	-2
CC(C)NC(=O)N(C)C[C@H]1Oc2ccc(N)cc2CC(=O)N(C)C[C@@H]1C	.	.	.	3	.	.
O=C(NN=Cc1ccc(O)cc1)c1ccccc1NS(=O)(=O)c1cccs1	10	12	-17	-37*	-4	4
O=C(NN=Cc1c(O)ccc2ccccc12)C1CC1	.	9	30	-17*	16	7
COc1ccccc1NC(=O)Nc1ccc2c(c1)C(=O)N(C)C[C@H](OC)[C@H](C)CN(C)[C@H](C)CO2	-4	15	1	1	-8	19*
